# Cycloheximide cs – counter-screen hit for Shiga toxin inhibitors, cycloheximide; cell reporter, cycloheximide protein synthesis inhibition counterscreen; actives 12% (n = 300,000); max response, %; in the data active = max response mostly above about 13%, no sharp cut-off; inactive = mostly below about 14%; note: read at 38.3 µM for the half of the compounds with a filed dose; 0% is about no effect
# Shiga inhibitor – blocks Shiga toxin action in Vero cells; Vero cells, Shiga toxin protein synthesis inhibition reporter; inhibition, % at 38.7 µM; actives 9.2% (n = 290,000); in the data active = inhibition mostly above about 28%, no sharp cut-off; inactive = mostly below about 43%; note: 0% is about no effect
# LmPK inhibitor – LmPK (Leishmania mexicana) enzyme inhibition | Q27686 | Potency, µM (titrated, usually from 57.5 µM), without a hit: at the top dose activity change, negative = inhibition, usual class: inhibitors | actives 0.37% (n = 290,000) | purified LmPK, Kinase-Glo ATP luminescence, 1 h | AID 1721; note: potency is the fitted concentration of half-maximal effect; % is set by controls: 0 for no effect and ±100 for the full control effect
# Target sequence (Q27686 whole entry, looked up): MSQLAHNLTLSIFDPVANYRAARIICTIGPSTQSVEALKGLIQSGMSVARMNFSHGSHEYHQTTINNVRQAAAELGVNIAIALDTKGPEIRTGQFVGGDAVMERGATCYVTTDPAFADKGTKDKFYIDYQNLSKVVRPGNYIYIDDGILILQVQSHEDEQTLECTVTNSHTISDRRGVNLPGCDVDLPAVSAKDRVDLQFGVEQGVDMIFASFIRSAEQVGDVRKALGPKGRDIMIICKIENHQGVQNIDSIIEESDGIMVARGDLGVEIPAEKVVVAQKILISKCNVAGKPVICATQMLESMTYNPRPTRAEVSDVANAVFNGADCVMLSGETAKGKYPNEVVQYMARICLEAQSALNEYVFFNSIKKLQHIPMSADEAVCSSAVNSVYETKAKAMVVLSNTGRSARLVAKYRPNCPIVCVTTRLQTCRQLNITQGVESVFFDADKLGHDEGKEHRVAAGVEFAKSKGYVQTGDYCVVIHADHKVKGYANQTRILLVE
#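 qHTS format; LmPK 0.1 nM; substrates PEP 0.5 mM and ADP 0.1 mM. One-hour room-temperature incubation, then coupled luciferase luminescence; 0.5 nM enzyme wells mark activation.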
# Tb PYK inh – T. brucei pyruvate kinase inhibition. Q57TT1. TbPYK enzyme, Kinase-Glo Plus ATP luminescence, 45 min. Potency, µM (top dose mostly 76.8 µM), for inactives: top-dose activity, negative = inhibition, actives largely listed as inhibitors. actives 0.12% (n = 410,000); note: potency is the fitted concentration of half-maximal effect; % is set by controls: 0 for no effect and ±100 for the full control effect; nearly all actives have a fitted effect of over 50% in size
#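 Glycolytic pyruvate kinase of T. brucei was incubated with substrate, test compound and 130 uM ADP for 45 minutes at room temperature. Luminescent Kinase-Glo Plus signal was measured after 10 minutes.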
# RE007 growth inh – less growth of the S. pombe RE007 Vpr strain | actives 0.21% (n = 360,000) | Potency, µM (highest dose often 92.2 µM), without a hit: at the highest dose activity change, negative = less growth, usual class: inhibitors | S. pombe RE007 Vpr strain, BacTiter-Glo ATP luminescence, 24 h; active = well fitted falling curve with a large enough effect; inconclusive = small, poorly fitted or top-dose-only effect; inactive = no such curve, though single readings can be large or run the other way; note: potency is the fitted concentration of half-maximal effect; % is set by controls: 0 for no effect and ±100 for the full control effect; nearly all actives have a fitted effect of over 50% in size
#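 Fission yeast RE007 carrying one integrated HIV-1 vpr copy, seeded at OD 0.01 in PMG+AL medium with 23 nL pinned compound. Grown 24 h at 30 degrees; viability read by BacTiter-Glo luminescence after 5 min.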
# Giardia FBPA inh – inhibitors of Giardia lamblia fructose-1,6-bisphosphate aldolase. actives 0.71% (n = 290,000). Potency, µM (doses to about 59.6 µM), for inactives: at the highest dose activity, negative = inhibition, usual class: inhibitors. purified Giardia FBPA; note: potency is the fitted concentration of half-maximal effect; % is set by controls: 0 for no effect and ±100 for the full control effect; nearly all actives have a fitted effect of over 55% in size
#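 40 nM FBPA preincubated 10 min at RT with compound (up to 57.5 uM final), then substrate plus GAPDH/TPI/NAD/arsenate coupling and diaphorase/resazurin added. Fluorescence read after 20 min at RT, 525/598 nm.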
# * = called active by the depositor; ? = inconclusive; . = not tested or not shown; + = active, no number; ! = not active in a repeat; [ ] = dose if it differs, or a comment. Many of the other results were omitted from the sample, so hits are more common in it than they were. Unless noted, calls come from the whole dose curve; as a rule, active = well fitted curve in the direction sought with a large enough effect; inconclusive = small, poorly fitted or top-dose-only effect, or another doubt; inactive = no such curve, though single readings can be large; an effect the other way counts as inactive or inconclusive.
SMILES,Cycloheximide cs,Shiga inhibitor,LmPK inhibitor,Tb PYK inh,RE007 growth inh,Giardia FBPA inh
O=C(Nc1cccc(C(=O)N2CCN(c3ccccc3)CC2)c1)c1ccco1,7,7,0%,-3%,-15%,.
O=C(c1cc(S(=O)(=O)N2CCOCC2)ccc1F)N1CCCc2ccccc21,22*,27,0%,14%,-8%,4%
CC1CCCC(C)N1C(=O)CSc1ccc(-c2ccc3c(c2)OCCO3)nn1 (stereo unspecified),11,40,0%,4%,-4%,-17%
Cc1cc(OCc2cc(C(=O)N(C)C3CCOCC3)no2)cc(C)c1Cl,86*,126*,-4%,-7%,-1%,-5%
Cc1nc(-c2ccc(C)c(S(=O)(=O)N3CCC(C(=O)NCc4ccc(Cl)cc4)CC3)c2)no1,.,.,.,0%,.,.
COc1cc(OC)cc(-c2oc3cccnc3c2C#CCCO)c1,-3,1,0%,6%,-2%,21%
O=C(CSc1nnc2ccccn12)NCc1ccc2c(c1)OCO2,8,10,1%,0%,-13%,-1%
COc1cccc(CSc2nnc(-c3ccco3)n2C)c1,40*,41,3%,3%,-1%,13%
Cc1nn(-c2ccccc2Cl)c(Cl)c1/C=N/Nc1cccc(C(=O)O)c1,64*,70*,0%,36%,5%,8%
Nc1nn(-c2ccccc2)c(N)c1N=Nc1cccc(F)c1,62*,88*,-16%,-1%,-15%,-8%
O=C(Nc1ccc(C(=O)NC2CCCCC2)cc1)c1cncc(Br)c1,0,-13,-1%,5%,14%,-6%
N#Cc1nc(Cc2cccc3ccccc23)oc1NCc1ccc(F)cc1,-2,-9,5%,-6%,2%,-12%
OC(COc1ccc2ccccc2c1Cl)CN1CCOCC1 (stereo unspecified),37*,105*,6%,-1%,-8%,3%
CCc1cc(C(=O)NC(C)C2CCCO2)cs1 (stereo unspecified),40*,62*,-2%,-4%,14%,.
Cc1cccc2cc(/C=C/C(=O)c3ccco3)c(Cl)nc12,12*,16,1%,-2%,-13%,7%
CCN(CC)c1ccc(/C=C(\C#N)C(N)=S)cc1,25*,39,-5%,2%,2%,-2%
CN(CC(=O)NC(=O)NC1CCCCC1)CC(=O)Nc1ccc(OC(F)(F)F)cc1,.,.,.,-2%,4%,.
O=C(Nc1ccccc1)N1CCC(O)(c2cccc(C(F)(F)F)c2)CC1,-1,-2,7%,4%,17%,8%
COc1ccccc1C(=O)Nc1nnc(SCC(=O)NCC2CCCO2)s1 (stereo unspecified),40*,115*,-6%,-1%,0%,.
O=C(N/N=C/c1ccc[nH]1)c1cc2ccccc2cc1O,31*,78*,6%,3%,4%,?
COc1ccc(-c2nc3sc(CCNC(=O)c4cc(Cl)ccc4OC)c(C)n3n2)cc1,.,.,.,-3%,.,.
CC(C)c1ccc2oc(-c3cc(NC(=O)c4cccnc4)ccc3Cl)nc2c1,.,.,.,-9%,.,.
O=C(CSc1nccn1Cc1ccc(F)cc1)NCc1ccco1,.,.,.,-3%,.,.
COc1cccc(C2C=C(Nc3ccccc3)C(=O)N2c2ccccc2)c1 (stereo unspecified),27*,19*,3%,2%,2%,-13%
Cc1ccc(NC(=O)c2ccc(NCCN)c([N+](=O)[O-])c2)cc1,20*,33*,0%,2%,-17%,5%
SMILES,Cycloheximide cs,Shiga inhibitor,LmPK inhibitor,Tb PYK inh,RE007 growth inh,Giardia FBPA inh
C=CCNc1oc(/C=C/c2ccccc2)nc1C#N,37*,74*,4%,5%,-5%,-6%
Cc1cc(=O)[nH]c(SCCOc2ccc(OC(C)C)cc2)n1,31*,47*,-20%,-3%,-12%,-15%
Cc1ccc(NC(=O)Nc2c(C)n(C)n(-c3ccccc3)c2=O)c(Cl)c1,.,.,.,2%,.,.
NC(=O)C1CCN(C(=O)CSc2nc3ccccc3[nH]2)CC1,10,-6,6%,3%,5%,1%
C/C(=N/OC(=O)c1ccc(C)cc1)c1cccs1,33*,123*,10µM*,?,?,-2%
COc1ccc(N(CN2C(=O)c3ccccc3C2=O)C(=O)C(C)C)cc1,21*,12,-2%,-7%,-3%,7%
Cc1cc(C)nc(OC(=O)c2ccc(Cl)cc2Cl)n1,17*,-17,-1%,.,.,-4%
COc1ccc(C(=O)COc2ccc(F)cc2)c(O)c1,29*,69*,-2%,-6%,-14%,-5%
COc1cccc(/C=N/Nc2ncnc(N)c2[N+](=O)[O-])c1OC,35*,73*,-23%,-2%,2%,-6%
CN(Cc1nccn1C)C(=O)c1cc(COc2ccc3ncccc3c2)on1,-2,6,2%,2%,-9%,-1%
COc1ccc(-c2nc(Cc3ccc(Cl)cc3)no2)cc1OC,-2,-5,8%,-1%,2%,2%
CC(C)c1cc(C(=O)N/N=C/c2cccnc2)cs1,21*,41*,0%,-4%,13%,0%
CCOC(=O)N1CCN(C(=O)CCN2C(=O)/C(=C\c3cccc(OC)c3)SC2=S)CC1,-7,-6,0%,3%,1%,.
Cc1c(C(=O)Oc2ccc(F)cc2)sc2ncn(Cc3cccc(F)c3)c(=O)c12,-4,-2,0%,4%,-3%,6%
Cc1ccc(S(=O)(=O)N(C)C[C@H]2Oc3ncc(Br)cc3C(=O)N([C@H](C)CO)C[C@@H]2C)cc1,.,.,.,-4%,2%,.
COc1ccc(N2C(=S)NC3N2C(=S)NC3(C)c2ccccc2)cc1 (stereo unspecified),37*,56*,-7%,-15%,33%,?
CC(=O)c1ccc(NS(=O)(=O)c2cc3[nH]c(=O)c(=O)[nH]c3cc2C)cc1,.,.,.,-9%,.,.
CSc1ccc(/C=C/c2ccc3cccc(O)c3n2)cc1,44*,115*,?,-15%,-24%,-17%
COc1ccc(NC(=O)/C=C/c2ccc(F)cc2)cn1,51*,108*,1%,2%,-7%,-24%
Cc1cc(C)c(OCC(=O)N(Cc2ccc(N(C)C)cc2)CC2CCCO2)c(C)c1 (stereo unspecified),.,.,.,-19%,.,.
COc1ccc(NC(=O)C2C3CCC(O3)C2C(=O)O)c(OC)c1 (stereo unspecified),29*,37,-1%,-2%,-13%,-3%
COc1ccccc1NC(=O)c1cc2c(n(-c3ccc(C)cc3)c1=O)CC(C)(C)CC2=O,.,.,.,-2%,.,.
C=C(C)CNC(=S)Nc1nc2c(cc1C(=O)OCC)CCCC2,13,+,-14%,-7%,10%,9%

# Screening results deposited in PubChem by National Center for Advancing Translational Sciences (NCATS).
